CYP2C9 inh – inhibitors of human CYP2C9 | P11712 | CYP2C9 Supersomes, luciferin-H conversion, luminescence | inhibition, % at 5 µM | 96,000 compounds, 20% hits;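 active = blocking of liver enzyme CYP2C9 beyond about 50% at 5 µM, limit read from the data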
PLK1 inh – inhibitors of human PLK1 kinase | P53350 | recombinant PLK1 kinase, TR-FRET peptide phosphorylation | inhibition, % at 10 µM | 97,000 compounds, 0.53% hits | AID 619;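 active = inhibition of 50% or more in the single-concentration screen; inactive = inhibition below 50%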
Target sequence (P53350 whole entry, looked up): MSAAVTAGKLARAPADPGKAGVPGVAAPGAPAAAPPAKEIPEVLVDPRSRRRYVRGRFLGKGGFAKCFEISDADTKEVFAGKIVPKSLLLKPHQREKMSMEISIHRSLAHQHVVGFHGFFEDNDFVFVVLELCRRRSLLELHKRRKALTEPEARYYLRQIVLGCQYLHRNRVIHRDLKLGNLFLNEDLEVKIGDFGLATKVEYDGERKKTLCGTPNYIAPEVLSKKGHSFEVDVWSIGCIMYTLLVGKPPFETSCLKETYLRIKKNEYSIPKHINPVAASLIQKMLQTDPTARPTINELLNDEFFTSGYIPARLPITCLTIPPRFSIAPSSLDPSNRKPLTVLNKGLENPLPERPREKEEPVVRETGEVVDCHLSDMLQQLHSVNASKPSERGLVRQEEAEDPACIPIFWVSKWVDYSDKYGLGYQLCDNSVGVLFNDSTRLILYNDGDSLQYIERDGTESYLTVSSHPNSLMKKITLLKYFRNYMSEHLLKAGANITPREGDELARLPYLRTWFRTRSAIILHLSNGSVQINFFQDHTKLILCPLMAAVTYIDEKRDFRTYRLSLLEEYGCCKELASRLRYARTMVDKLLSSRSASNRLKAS
CYP2C19 act – cytochrome P450 2C19 (human) activation; 96,000 tested, under 10 active; activation factor at 5 µM; recombinant CYP2C19, luciferin-H EGE luminescence; stronger effect = higher value; 0 = fully inhibited enzyme, 1 = untreated enzyme;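 active = activation factor of at least 2 at 5 µM in the primary screen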
CYP2C19 inh – blocks human cytochrome P450 2C19 | inhibition, % at 5 µM | P33261 | AID 778 | CYP2C19 Supersomes, luciferin-H EGE luminescence, 30 min | 96,000 compounds, 21% hits;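 active = CYP2C19 inhibition above a set limit at 5 µM in the primary screen, cut at about 50% in these data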
PLK1 PBD inh – blocks phosphopeptide binding to human Plk1 polo box domain. P53350. Plk1 PBD phosphopeptide binding, fluorescence polarization. inhibition, %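 (tested at about 20 µM)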. 97,000 compounds, 0.13% hits. AID 693; in the data active = inhibition above about 34%, passing the limit was not always enough
CYP2C9 activ – activators of human CYP2C9 | recombinant CYP2C9, luciferin-H conversion, luminescence; stronger effect = higher value; factor 1 = untreated enzyme, 0 = blocked | 96,000 compounds, 1.4% hits | P11712 | activation factor at 5 µM;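 active = activation factor of 2 or more for CYP2C9 at a 5 µM dose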
A number is an active result. The list is not random: actives were taken first. Their share in the collection is about 28%.

`CC(C)CC(C(=O)Nc1oc(-c2ccco2)c(-c2ccco2)c1C#N)N1C(=O)c2ccccc2C1=O` (centres undefined) gave CYP2C9 inh 98, PLK1 inh inactive, CYP2C19 act inactive, CYP2C19 inh 69, PLK1 PBD inh inactive and CYP2C9 activ inactive.
Screening CCC(=O)Nc1nnc(Sc2ccc(N(C)C)cc2)s1 returned CYP2C9 inh inactive, PLK1 inh inactive, CYP2C19 act inactive, CYP2C19 inh 96, PLK1 PBD inh inactive and CYP2C9 activ inactive.
`O=C(Nc1ccccc1-c1nnc(SCc2ccc(Cl)cc2)o1)c1ccccc1` gave CYP2C9 inh 69.6, PLK1 inh inactive, CYP2C19 act inactive, CYP2C19 inh inactive, PLK1 PBD inh inactive and CYP2C9 activ inactive.
CCOC(=O)c1cn(-c2nc(-c3ccc(Cl)cc3)cs2)c2c(F)c(N3CC(C)OC(C)C3)c(F)cc2c1=O (centres undefined) was read as CYP2C9 inh inactive, PLK1 inh inactive, CYP2C19 act inactive, CYP2C19 inh inactive, PLK1 PBD inh inactive and CYP2C9 activ inactive.
`O=C(CN1CCCC1)NCC12CC3CC(CC(C3)C1)C2` gave CYP2C9 inh inactive, CYP2C19 act inactive, CYP2C19 inh inactive and CYP2C9 activ inactive.
Cc1cccc(NC(=O)c2ccc(C3SCC(=O)N3CCc3ccccc3)cc2)c1C (centres undefined) was read as CYP2C9 inh 89, PLK1 inh inactive, CYP2C19 act inactive, CYP2C19 inh 82, PLK1 PBD inh inactive and CYP2C9 activ inactive.
`CCNC(=S)N/N=C/c1ccco1` gave CYP2C9 inh inactive, PLK1 inh inactive, CYP2C19 act inactive, CYP2C19 inh inactive, PLK1 PBD inh inactive and CYP2C9 activ inactive.
Screening CCC(=O)n1nc(-c2ccccc2)nc1N returned CYP2C9 inh inactive, PLK1 inh inactive, CYP2C19 act inactive, CYP2C19 inh inactive, PLK1 PBD inh inactive and CYP2C9 activ inactive.
For COC(=O)c1ccc(COC(=O)c2ccc(S(=O)(=O)N3CCC(C)CC3)cc2)o1 the results were CYP2C9 inh 69, PLK1 inh inactive, CYP2C19 act inactive, CYP2C19 inh inactive, PLK1 PBD inh inactive and CYP2C9 activ inactive.
Screening COc1ccccc1NC(=O)Cn1nnc(-c2ccccc2NC(=O)c2cccs2)n1 returned CYP2C9 inh inactive, PLK1 inh inactive, CYP2C19 act inactive, CYP2C19 inh inactive, PLK1 PBD inh inactive and CYP2C9 activ inactive.
`CCSc1nc(-c2ccc(OC)cc2)ccc1C#N` gave CYP2C9 inh 90.1, PLK1 inh inactive, CYP2C19 act inactive, CYP2C19 inh 63.3, PLK1 PBD inh inactive and CYP2C9 activ inactive.
For Cc1ccc(/C=c2\sc3nc(-c4cccnc4)nn3c2=O)cc1 the results were CYP2C9 inh inactive, PLK1 inh inactive, CYP2C19 act inactive, CYP2C19 inh inactive, PLK1 PBD inh inactive and CYP2C9 activ inactive.
For Cc1nn(Cc2ccccc2)c(C)c1NC(=O)c1cc2nc(-c3ccco3)cc(C(F)(F)F)n2n1 the results were CYP2C9 inh inactive, PLK1 inh inactive, CYP2C19 act inactive, CYP2C19 inh inactive, PLK1 PBD inh inactive and CYP2C9 activ inactive.
COCCNC(=O)C(C)OC(=O)c1cc2occc2n1C (centres undefined) was read as CYP2C9 inh 79.7, PLK1 inh inactive, CYP2C19 act inactive, CYP2C19 inh inactive, PLK1 PBD inh inactive and CYP2C9 activ inactive.
`COc1cc(-c2nnn(CC(=O)NC3CCS(=O)(=O)C3)n2)ccc1OCc1ccccc1` (centres undefined) gave CYP2C9 inh 69, PLK1 inh inactive, CYP2C19 act inactive, CYP2C19 inh 52, PLK1 PBD inh inactive and CYP2C9 activ inactive.
Screening CCOC(=O)c1c(C)oc2ccc(OCc3cc(C(=O)OC)oc3C)cc12 returned CYP2C9 inh 86, PLK1 inh inactive, CYP2C19 act inactive, CYP2C19 inh 64, PLK1 PBD inh inactive and CYP2C9 activ inactive.
For COc1cc(C(c2c(C)[nH][nH]c2=O)c2c(C)[nH][nH]c2=O)ccc1OS(=O)(=O)c1ccc(C)cc1 the results were CYP2C9 inh 66, PLK1 inh inactive, CYP2C19 act inactive, CYP2C19 inh 85, PLK1 PBD inh inactive and CYP2C9 activ inactive.
O=C(c1ccc2c(c1)OCO2)N1CCCN(C(=O)c2ccc3c(c2)OCO3)CC1 was read as CYP2C9 inh 74, PLK1 inh inactive, CYP2C19 act inactive, CYP2C19 inh inactive, PLK1 PBD inh inactive and CYP2C9 activ inactive.
For CC(C)(Oc1ccc(Cl)cc1)C(=O)OCC(=O)Nc1ncc(Cl)cc1Cl the results were CYP2C9 inh inactive, PLK1 inh inactive, CYP2C19 act inactive, CYP2C19 inh 91, PLK1 PBD inh inactive and CYP2C9 activ inactive.
`CCCOC(=O)C1=C(C)NC2=C(C(=O)CCC2)C1c1cc(OC)ccc1OC` (centres undefined) gave CYP2C9 inh 77.7, PLK1 inh inactive, CYP2C19 act inactive, CYP2C19 inh 66.7, PLK1 PBD inh inactive and CYP2C9 activ inactive.
Screening O=C(Cn1ccc2ccccc2c1=O)NCCC(=O)N1CCN(c2cccc(C(F)(F)F)c2)CC1 returned CYP2C9 inh inactive, PLK1 inh inactive, CYP2C19 act inactive, CYP2C19 inh inactive, PLK1 PBD inh inactive and CYP2C9 activ inactive.
For COc1cc(C(=O)O)cc(Br)c1OC1CCCC1 the results were CYP2C9 inh inactive, PLK1 inh inactive, CYP2C19 act inactive, CYP2C19 inh inactive, PLK1 PBD inh inactive and CYP2C9 activ inactive.
For O=C(Nc1cccc(F)c1)c1ccc2c(c1)OCO2 the results were CYP2C9 inh 50.1, PLK1 inh inactive, CYP2C19 act inactive, CYP2C19 inh 93.9, PLK1 PBD inh inactive and CYP2C9 activ inactive.
`O=C(Nc1cccc(C(F)(F)F)c1)c1ccc2nc(N3C(=O)CCC3=O)sc2c1` gave CYP2C9 inh inactive, PLK1 inh inactive, CYP2C19 act inactive, CYP2C19 inh inactive, PLK1 PBD inh inactive and CYP2C9 activ inactive.
`COc1ccc(CN2CCn3ncc(C(=O)Nc4cc(C)cc(C)c4)c3C2=O)cc1` gave CYP2C9 inh inactive, PLK1 inh inactive, CYP2C19 act inactive, CYP2C19 inh inactive, PLK1 PBD inh inactive and CYP2C9 activ inactive.
`CCOC(=O)c1c(NC(=O)c2ccc(Cl)s2)sc(C)c1C` gave CYP2C9 inh inactive, CYP2C19 act inactive, CYP2C19 inh inactive and CYP2C9 activ inactive.
For COc1ccc(C)cc1S(=O)(=O)N(CC(=O)N1CCOCC1)Cc1ccccc1 the results were CYP2C9 inh inactive, PLK1 inh inactive, CYP2C19 act inactive, CYP2C19 inh 66, PLK1 PBD inh inactive and CYP2C9 activ inactive.
Cc1cc(Cl)ccc1OC(C)C(=O)N1CCCN(C(=O)C(C)Oc2ccc(Cl)cc2C)CC1 (centres undefined) was read as CYP2C9 inh inactive, PLK1 inh inactive, CYP2C19 act inactive, CYP2C19 inh inactive, PLK1 PBD inh inactive and CYP2C9 activ inactive.
`O=C(NC(=S)N1CCN(c2c(Cl)cccc2[N+](=O)[O-])CC1)c1cccs1` gave CYP2C9 inh 78.3, PLK1 inh inactive, CYP2C19 act inactive, CYP2C19 inh inactive, PLK1 PBD inh inactive and CYP2C9 activ inactive.
CCOC(=O)C1=C(CSc2nccn2C)NC(=O)NC1c1cc(C)ccc1C (centres undefined) was read as CYP2C9 inh inactive, PLK1 inh inactive, CYP2C19 act inactive, CYP2C19 inh inactive, PLK1 PBD inh inactive and CYP2C9 activ inactive.
`CCCCOC(=O)C1=C(C)NC2=C(C(=O)CCC2)C1c1cc(OC)ccc1OC` (centres undefined) gave CYP2C9 inh 84.7, PLK1 inh inactive, CYP2C19 act inactive, CYP2C19 inh 62.7, PLK1 PBD inh inactive and CYP2C9 activ inactive.

Compound activity from PubChem.
